The full ranking holds about 8,300 sequences; the median of “log2 fold change of degron read counts, EGFP-low vs EGFP+ sorted cells (limma voom), compound-induced degradation” is about -1.1, and the highest 2% start at about 3.2. The sample as a whole holds a higher share of the highest values than the screen did.

This assay deals with T1, CRBN, Q96SW2.
T1 chain: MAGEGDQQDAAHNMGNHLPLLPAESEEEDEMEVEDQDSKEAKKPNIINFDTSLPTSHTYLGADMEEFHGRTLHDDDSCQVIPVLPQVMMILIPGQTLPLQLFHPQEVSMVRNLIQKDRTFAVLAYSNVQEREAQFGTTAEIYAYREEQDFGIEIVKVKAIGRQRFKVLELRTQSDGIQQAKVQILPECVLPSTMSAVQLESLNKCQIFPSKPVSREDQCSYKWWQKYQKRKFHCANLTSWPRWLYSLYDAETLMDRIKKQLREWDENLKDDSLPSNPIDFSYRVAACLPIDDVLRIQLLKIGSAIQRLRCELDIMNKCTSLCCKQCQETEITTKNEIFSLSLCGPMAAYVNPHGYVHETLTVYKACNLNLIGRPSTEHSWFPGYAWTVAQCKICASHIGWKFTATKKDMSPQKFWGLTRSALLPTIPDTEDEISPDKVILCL
Nature of the assay: log2 fold change of degron read counts, EGFP-low vs EGFP+ sorted cells (limma voom), compound-induced degradation; higher = more compound-induced degradation of the degron-EGFP fusion; degrons are variants of IKZF1/3 zinc finger 2; compound dose not given here. The settings on record: Jurkat, 18 h.

The mark [1] stands for this setting: compound: compound 19 (5-tert-butyl-thalidomide).
Setting [2] is: compound: compound 22 (5-morpholino-thalidomide).
Setting [3] is: compound: compound 33 (diphenyl IMiD analogue).
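Further: pooled lentiviral library of zinc finger degron-EGFP fusions in mCherry-positive Jurkat cells, FACS-sorted after compound exposure, with degron abundance counted by next-generation sequencing.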

Consider FECDVCGAMFTQKGNLLRHIKL [46F_47E_49D_50V_52G_53A_54M_55F_67L_, Q9UKT9], for which the “log2 fold change of degron read counts” value is -2.71 under setting [1], -3.65 under setting [2], -2.05 under setting [3] and -1.53 (compound: thalidomide).

FWCEQCGANFTQKGNLLRHIKL [46F_47W_49E_50Q_52G_53A_54N_55F_67L_, Q9UKT9]: the “log2 fold change of degron read counts” value by setting is: under setting [1], 0.0998; under setting [2], 2.8; under setting [3], -0.0431; (compound: thalidomide) -0.721.

For the sequence FQCNVCGAVFTQKGNLLRHIKL [46F_47Q_49N_50V_52G_53A_54V_55F_67L_, Q9UKT9], the “log2 fold change of degron read counts” value is, setting by setting: under setting [1], -1.74; under setting [2], 1.21; under setting [3], 1.22; (compound: thalidomide) 3.41.

With FICNVCGAVFTQKGNLLRHIKL [46F_47I_49N_50V_52G_53A_54V_55F_67L_, Q9UKT9], the “log2 fold change of degron read counts” value by setting is: under setting [1], -2.28; under setting [2], -1.69; under setting [3], 0.455; (compound: thalidomide) -0.566.

As for FYCNVCGAVFTQKGNLLRHIKL [46F_47Y_49N_50V_52G_53A_54V_55F_67L_, Q9UKT9], the “log2 fold change of degron read counts” value by setting is: under setting [1], -0.0367; under setting [2], 1.2; under setting [3], 0.445; (compound: thalidomide) -1.56.

Regarding FVCPVCGAQFTQKGNLLRHIKL [46F_47V_49P_50V_52G_53A_54Q_55F_67L_, Q9UKT9], the “log2 fold change of degron read counts” value runs as follows: under setting [1], -0.526; under setting [2], 2.62; under setting [3], 2.83; (compound: thalidomide) 2.98.

As to FCCPVCGAQFTQKGNLLRHIKL [46F_47C_49P_50V_52G_53A_54Q_55F_67L_, Q9UKT9], the “log2 fold change of degron read counts” value was 2.69 under setting [1], 2.25 under setting [2], 2.84 under setting [3] and 2.3 (compound: thalidomide).

As for FWCPQCGAQFTQKGNLLRHIKL [46F_47W_49P_50Q_52G_53A_54Q_55F_67L_, Q9UKT9], the “log2 fold change of degron read counts” value under setting [1] is 0.804, the “log2 fold change of degron read counts” value under setting [2] was determined as 3.54, the “log2 fold change of degron read counts” value under setting [3] came out at 1.31 and the “log2 fold change of degron read counts” value (compound: thalidomide) was found to be 0.158.

For the sequence FRCPVCGAQFTQKGNLLRHIKL [46F_47R_49P_50V_52G_53A_54Q_55F_67L_, Q9UKT9], the “log2 fold change of degron read counts” value under setting [1] is -0.139, the “log2 fold change of degron read counts” value under setting [2] is 0.391, the “log2 fold change of degron read counts” value under setting [3] turned out to be 0.974 and the “log2 fold change of degron read counts” value (compound: thalidomide) was found to be 1.28.

For the sequence FLCPVCGAQFTQKGNLLRHIKL [46F_47L_49P_50V_52G_53A_54Q_55F_67L_, Q9UKT9], the “log2 fold change of degron read counts” value reads like this: under setting [1], 0.29; under setting [2], -0.0233; under setting [3], 1.82; (compound: thalidomide) 1.61.

Consider FSCPVCGAQFTQKGNLLRHIKL [46F_47S_49P_50V_52G_53A_54Q_55F_67L_, Q9UKT9], for which the “log2 fold change of degron read counts” value runs as follows: under setting [1], 2.24; under setting [2], 2.08; under setting [3], 1.65; (compound: thalidomide) 1.45.

Regarding FVCPQCGAQFTQKGNLLRHIKL [46F_47V_49P_50Q_52G_53A_54Q_55F_67L_, Q9UKT9], the “log2 fold change of degron read counts” value by setting is: under setting [1], -1.74; under setting [2], 0.725; under setting [3], 1.72; (compound: thalidomide) 1.08.

For the sequence FWCPVCGAQFTQKGNLLRHIKL [46F_47W_49P_50V_52G_53A_54Q_55F_67L_, Q9UKT9], the “log2 fold change of degron read counts” value is 2.98 under setting [1], 3.92 under setting [2], 2.63 under setting [3] and 2.09 (compound: thalidomide).

For FMCPVCGAQFTQKGNLLRHIKL [46F_47M_49P_50V_52G_53A_54Q_55F_67L_, Q9UKT9], the “log2 fold change of degron read counts” value under setting [1] was -0.258, the “log2 fold change of degron read counts” value under setting [2] was 1.27, the “log2 fold change of degron read counts” value under setting [3] amounted to 2.9 and the “log2 fold change of degron read counts” value (compound: thalidomide) was determined as 1.78.

In the case of FACPQCGAQFTQKGNLLRHIKL [46F_47A_49P_50Q_52G_53A_54Q_55F_67L_, Q9UKT9], the “log2 fold change of degron read counts” value is 0.495 under setting [1], -1.5 under setting [2], -0.396 under setting [3] and -1.08 (compound: thalidomide).

As for FYCPVCGAQFTQKGNLLRHIKL [46F_47Y_49P_50V_52G_53A_54Q_55F_67L_, Q9UKT9], the “log2 fold change of degron read counts” value by setting is: under setting [1], 2.88; under setting [2], 3.65; under setting [3], 2.38; (compound: thalidomide) 1.69.

As to FFCPVCGAQFTQKGNLLRHIKL [46F_47F_49P_50V_52G_53A_54Q_55F_67L_, Q9UKT9], the “log2 fold change of degron read counts” value is 3.11 under setting [1], 3.47 under setting [2], 2.43 under setting [3] and 1.92 (compound: thalidomide).

On to FRCPQCGARFTQKGNLLRHIKL [46F_47R_49P_50Q_52G_53A_54R_55F_67L_, Q9UKT9], for which the “log2 fold change of degron read counts” value runs as follows: under setting [1], -2.3; under setting [2], -2.09; under setting [3], -1.12; (compound: thalidomide) -1.27.

On to FLCPQCGAKFTQKGNLLRHIKL [46F_47L_49P_50Q_52G_53A_54K_55F_67L_, Q9UKT9], for which the “log2 fold change of degron read counts” value is -2.44 under setting [1], -2.82 under setting [2], -1.39 under setting [3] and -0.831 (compound: thalidomide).

In the case of FKCEVCGAQFTQKGNLLRHIKL [46F_47K_49E_50V_52G_53A_54Q_55F_67L_, Q9UKT9], the “log2 fold change of degron read counts” value was -0.0625 under setting [1], -2.24 under setting [2], -2.07 under setting [3] and -0.411 (compound: thalidomide).

For FFCEICGRAFTQKGNLLRHIKL [46F_47F_49E_50I_52G_53R_54A_55F_67L_, Q9UKT9], the “log2 fold change of degron read counts” value is 0.601 under setting [1], -0.248 under setting [2], 0.402 under setting [3] and -1.11 (compound: thalidomide).

Regarding FKCEICGHPFTQKGNLLRHIKL [46F_47K_49E_50I_52G_53H_54P_55F_67L_, Q9UKT9], the “log2 fold change of degron read counts” value was -2.59 under setting [1], -2.5 under setting [2], -2.61 under setting [3] and -0.946 (compound: thalidomide).

Turning to FKCPICGRFFTQKGNLLRHIKL [46F_47K_49P_50I_52G_53R_54F_55F_67L_, Q9UKT9], the “log2 fold change of degron read counts” value was -1.81 under setting [1], -1.89 under setting [2], -2.21 under setting [3] and -1.32 (compound: thalidomide).

Take FRCDICGANFTQKGNLLRHIKL [46F_47R_49D_50I_52G_53A_54N_55F_67L_, Q9UKT9]: the “log2 fold change of degron read counts” value runs as follows: under setting [1], -1.48; under setting [2], -1.55; under setting [3], 0.418; (compound: thalidomide) -0.326.

On to FDCNVCGAYFTQKGNLLRHIKL [46F_47D_49N_50V_52G_53A_54Y_55F_67L_, Q9UKT9], for which the “log2 fold change of degron read counts” value by setting is: under setting [1], -1.56; under setting [2], -2.08; under setting [3], -0.374; (compound: thalidomide) -0.686.

On to FICSVCGHEFTQKGNLLRHIKL [46F_47I_49S_50V_52G_53H_54E_55F_67L_, Q9UKT9], for which the “log2 fold change of degron read counts” value was -3.46 under setting [1], -3.92 under setting [2], -3.21 under setting [3] and -3.41 (compound: thalidomide).

Consider FNCPVCGAQFTQKGNLLRHIKL [46F_47N_49P_50V_52G_53A_54Q_55F_67L_, Q9UKT9], for which the “log2 fold change of degron read counts” value is 2.01 under setting [1], 1.68 under setting [2], 0.869 under setting [3] and 0.953 (compound: thalidomide).

For the sequence FDCPVCGAQFTQKGNLLRHIKL [46F_47D_49P_50V_52G_53A_54Q_55F_67L_, Q9UKT9], the “log2 fold change of degron read counts” value is, setting by setting: under setting [1], 1.44; under setting [2], 0.833; under setting [3], 1.04; (compound: thalidomide) 2.23.

As to FICPVCGAQFTQKGNLLRHIKL [46F_47I_49P_50V_52G_53A_54Q_55F_67L_, Q9UKT9], the “log2 fold change of degron read counts” value is -0.745 under setting [1], 2.74 under setting [2], 2.89 under setting [3] and 2.73 (compound: thalidomide).

With FQCPVCGAQFTQKGNLLRHIKL [46F_47Q_49P_50V_52G_53A_54Q_55F_67L_, Q9UKT9], the “log2 fold change of degron read counts” value reads like this: under setting [1], 0.712; under setting [2], 2.48; under setting [3], 2.51; (compound: thalidomide) 3.59.

On to FGCPVCGAQFTQKGNLLRHIKL [46F_47G_49P_50V_52G_53A_54Q_55F_67L_, Q9UKT9], for which the “log2 fold change of degron read counts” value under setting [1] turned out to be 3.8, the “log2 fold change of degron read counts” value under setting [2] came to 2.65, the “log2 fold change of degron read counts” value under setting [3] was found to be 1.73 and the “log2 fold change of degron read counts” value (compound: thalidomide) was found to be 1.07.

Take FHCPVCGAQFTQKGNLLRHIKL [46F_47H_49P_50V_52G_53A_54Q_55F_67L_, Q9UKT9]: the “log2 fold change of degron read counts” value is, setting by setting: under setting [1], 1.78; under setting [2], 2.55; under setting [3], 2.19; (compound: thalidomide) 1.13.

On to FLCDVCGALFTQKGNLLRHIKL [46F_47L_49D_50V_52G_53A_54L_55F_67L_, Q9UKT9], for which the “log2 fold change of degron read counts” value under setting [1] is -2.27, the “log2 fold change of degron read counts” value under setting [2] was -2.28, the “log2 fold change of degron read counts” value under setting [3] is -1.03 and the “log2 fold change of degron read counts” value (compound: thalidomide) is -1.23.

In the case of FNCPVCGAVFTQKGNLLRHIKL [46F_47N_49P_50V_52G_53A_54V_55F_67L_, Q9UKT9], the “log2 fold change of degron read counts” value was found to be 0.592 under setting [1], 0.118 under setting [2], 0.729 under setting [3] and 0.198 (compound: thalidomide).
